Data as given in PubChem BioAssay (Tox21).
Where “and” joins values, the source holds several entries; their conditions need not be identical. Equal entries are not always repeated. The source holds several records for some structures; these can differ, active in one and inactive in another. Calls of active or inactive are those of the source. A call without a number means that no potency is given here. Unless noted, calls follow the shape of the dose curve; as a rule, active = well fitted curve in the direction sought with a large enough effect in the repeat runs; inconclusive = weak or mixed curves; inactive = no such curve, though single readings can be large; an effect the other way counts as inactive or inconclusive.

Experiments:
[1] = qHTS assay to identify small molecule antagonists of the thyroid receptor (TR) signaling pathway - cell viability counter screen (AID 743064); also: nearly all actives have a fitted effect of over 50% in size; also: potency is read from the fitted curve at half-maximal effect
Summary of the method: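 CellTiter-Fluor readout, 30 min at 37 °C/5% CO2, following 23.5 h incubation of GH3.TRE-Luc cells with test compound and 1 nM T3 (final).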

[2] = target: Estrogen receptor (Homo sapiens) (UniProt P03372); experiment: qHTS assay to identify small molecule antagonists of the estrogen receptor alpha (ER-alpha) signaling pathway (AID 743069; active = well fitted curve in the direction sought with a large enough effect in the signal ratio in the repeat runs, not every such curve was filed as active; inconclusive = weak or mixed curves, or effect the other way; inactive = no such curve, though single readings can be large or run the other way; the % refers to the signal ratio; also: potency is read from the fitted curve at half-maximal effect)
Chain of Estrogen receptor (Homo sapiens) (P03372 whole entry, looked up): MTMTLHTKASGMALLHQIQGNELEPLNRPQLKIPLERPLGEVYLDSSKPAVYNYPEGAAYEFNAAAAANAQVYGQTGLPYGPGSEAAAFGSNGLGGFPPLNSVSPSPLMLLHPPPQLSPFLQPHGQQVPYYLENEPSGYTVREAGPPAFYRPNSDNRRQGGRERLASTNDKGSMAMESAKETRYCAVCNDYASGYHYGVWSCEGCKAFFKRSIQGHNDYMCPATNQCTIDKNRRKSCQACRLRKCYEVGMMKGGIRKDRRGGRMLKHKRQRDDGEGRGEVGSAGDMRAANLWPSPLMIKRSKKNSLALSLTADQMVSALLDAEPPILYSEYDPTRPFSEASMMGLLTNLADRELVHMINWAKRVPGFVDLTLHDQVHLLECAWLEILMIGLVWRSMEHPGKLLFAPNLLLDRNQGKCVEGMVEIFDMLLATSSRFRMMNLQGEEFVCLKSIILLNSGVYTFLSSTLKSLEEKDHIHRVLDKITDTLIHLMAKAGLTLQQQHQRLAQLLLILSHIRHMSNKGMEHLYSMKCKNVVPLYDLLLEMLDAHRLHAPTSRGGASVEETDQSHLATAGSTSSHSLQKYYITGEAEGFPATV
Summary of the method: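 Estradiol-stimulated ER-alpha-UAS-bla HEK293 cells, 18 hr compound exposure at 37C. LiveBLAzer B/G substrate, 2 hr RT, fluorescence read.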

[3] = qHTS assay to identify small molecule antagonists of the estrogen receptor alpha (ER-alpha) signaling pathway - cell viability counter screen (AID 743074; calls by dose curve;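 also: HEK293 cells carrying ER-alpha-UAS-bla reporter stimulated with 17beta-estradiol; nearly all actives have a fitted effect of over 45% in size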)
[4] = target: Estrogen receptor (Homo sapiens) (UniProt P03372); experiment: qHTS assay to identify small molecule agonists of the estrogen receptor alpha (ER-alpha) signaling pathway (AID 743075; calls by dose curve;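 also: HEK293 GripTite cells with ER-alpha and UAS-driven beta-lactamase reporter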; also: potency is read from the fitted curve at half-maximal effect)
[5] = target: Estrogen receptor (Homo sapiens) (UniProt P03372); experiment: qHTS assay to identify small molecule agonists of the estrogen receptor alpha (ER-alpha) signaling pathway using the BG1 cell line (AID 743079); details: BG1Luc4E2 cells, ERE-luciferase agonist, 22 h; activation: at 70.3 µM (top of the series) unless noted; also: nearly all actives have a fitted effect of over 20% in size; also: potency is read from the fitted curve at half-maximal effect
[6] = qHTS assay to identify small molecule antagonists of the estrogen receptor alpha (ER-alpha) signaling pathway using the BG1 cell line (AID 743080; calls by dose curve;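 also: BG1 cells stimulated with 17beta-estradiol alongside compound; nearly all actives have a fitted effect of over 25% in size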; also: potency is read from the fitted curve at half-maximal effect)
Summary of the method: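 Quantitative HTS on the Tox21 10K library: BG1 cells with endogenous ER-alpha and ERE-luciferase reporter, 17beta-estradiol stimulation, 21.5 h compound exposure, luminescence endpoint with parallel fluorescence cytotoxicity counter-read.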

[7] = qHTS assay to identify small molecule antagonists of the estrogen receptor alpha (ER-alpha) signaling pathway using the BG1 cell line - cell viability counter screen (AID 743081);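 also: compound given together with 17beta-estradiol as the ER stimulus; nearly all actives have a fitted effect of over 45% in size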; also: potency is read from the fitted curve at half-maximal effect
Aromatase (Homo sapiens) = Aromatase (Homo sapiens) (UniProt P11511); experiment: qHTS assay to identify aromatase inhibitors (AID 743083); also: nearly all actives have a fitted effect of over 55% in size; also: potency is read from the fitted curve at half-maximal effect
Chain of Aromatase (Homo sapiens) (P11511 whole entry, looked up): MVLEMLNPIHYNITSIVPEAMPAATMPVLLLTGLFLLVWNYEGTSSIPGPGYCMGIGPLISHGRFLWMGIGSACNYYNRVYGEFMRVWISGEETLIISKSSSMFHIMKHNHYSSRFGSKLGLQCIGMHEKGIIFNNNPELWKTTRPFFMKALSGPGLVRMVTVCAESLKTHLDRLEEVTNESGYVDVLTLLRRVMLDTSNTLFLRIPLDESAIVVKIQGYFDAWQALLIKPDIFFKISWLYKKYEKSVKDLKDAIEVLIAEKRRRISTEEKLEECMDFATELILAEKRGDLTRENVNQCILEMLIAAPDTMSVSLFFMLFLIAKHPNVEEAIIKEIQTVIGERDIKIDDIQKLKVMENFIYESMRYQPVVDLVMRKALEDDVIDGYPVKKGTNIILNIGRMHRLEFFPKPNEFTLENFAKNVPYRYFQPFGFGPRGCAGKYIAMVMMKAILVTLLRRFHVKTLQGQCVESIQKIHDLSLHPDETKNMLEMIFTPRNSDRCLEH

[8] = qHTS assay to identify small molecule antagonists of the thyroid receptor (TR) signaling pathway (AID 743065); also: nearly all actives have a fitted effect of over 55% in size; also: potency is read from the fitted curve at half-maximal effect
Summary of the method: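 GH3.TRE-Luc rat pituitary cells carrying two TR response elements driving luciferase were plated for 4 h, given compound plus 1 nM T3 (final), and incubated 23.5 h at 37 C. ONE-Glo luminescence measured reporter inhibition; CellTiter-Fluor fluorescence tracked cytotoxicity.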

[9] = system: thyroid hormone receptor (rat, GH3 cells); experiment: qHTS assay to identify small molecule agonists of the thyroid receptor (TR) signaling pathway (AID 743066; calls by dose curve)

Row | Compound | Potency [1] | Potency [2] | Potency [3] | Potency [4] | Potency [5] | Potency [6] | Potency [7] | Potency (Aromatase (Homo sapiens)) | Potency [8] | Potency [9] | activation [5]
1 | CC(=O)Nc1ccc(CC(=O)O)cc1 | inactive | inactive | inactive | inactive | inactive | inactive | inactive | inactive |  |  | 
2 | COc1ccccc1[N+](=O)[O-] | inactive |  | inactive |  |  |  | inactive | inactive | inactive | inactive | 
3 | CCCOCC(C)O (stereo not given) | inactive |  | inactive |  |  |  | inactive | inactive | inactive | inactive | 
4 | CCOC(=O)CC(=O)OCC | inactive |  |  |  |  |  | inactive |  | inactive | inactive | 
5 | O=c1c(O)c(-c2ccc(O)c(O)c2)oc2cc(O)cc(O)c12 | inactive and 30.9 µM (active) |  | inactive | 24.6 µM [inconclusive] (active) [middle of 4 runs] | 29.8 µM (active) and 68.7 µM (active) | inactive | inactive | inactive |  | inactive | 18.1% [at 95 µM] (active)
6 | c1cnc2c(c1)ccc1cccnc12 | 7.77 µM (active) and 6.86 µM (active) and 15.4 µM (active) |  | inactive |  |  |  | 15.5 µM (active) | 6.17 µM (active) and 6.86 µM (active) and 9.69 µM (active) |  | inactive | 
7 | CC(C=O)Cc1ccc(C(C)(C)C)cc1 (stereo not given) |  |  | inactive |  |  |  | inactive | inactive | 43.3 µM (active) | inactive | 
8 | CC(=O)c1nccs1 |  | inactive | inactive | inactive | inactive and 48.6 µM (active) | inactive | inactive | inactive | inactive | inactive | 
9 | NC1CCCCC1N (stereo not given) |  |  | inactive |  |  |  | inactive | inactive |  |  | 
10 | O=C(O)C1=NN(c2ccc(S(=O)(=O)O)cc2)C(=O)C1 | inactive | inactive | inactive | inactive | inactive | inactive | inactive | inactive |  |  | 
11 | CC(=O)OC[C@H]1O[C@@](COC(C)=O)(O[C@H]2O[C@H](COC(C)=O)[C@@H](OC(C)=O)[C@H](OC(C)=O)[C@H]2OC(C)=O)[C@@H](OC(C)=O)[C@@H]1OC(C)=O | inactive |  | inactive |  |  |  | inactive | inactive | inactive | inactive | 
12 | CCCCCNCCCCC | inactive |  | inactive |  |  |  | inactive | inactive | inactive | inactive | 
13 | CC(=O)CC(=O)N(C)C |  | inactive | inactive | inactive | inactive | inactive | inactive | inactive | inactive | inactive | 
14 | CC(=O)OCCC(C)C | inactive |  | inactive |  |  |  | inactive | inactive | inactive | inactive | 
15 | O=C1O[C@H]([C@H](O)CO)C(O)=C1O | inactive |  | inactive |  |  |  | inactive | inactive |  | inactive | 
16 | CCCN(CCC)C(=O)SCC | inactive | inactive | inactive | inactive | inactive | inactive | inactive | inactive | inactive |  | 
17 | CC1(C)[C@@H](O[C@H]2O[C@H](C(=O)O)[C@@H](O)[C@H](O)[C@H]2O[C@@H]2O[C@H](C(=O)O)[C@@H](O)[C@H](O)[C@H]2O)CC[C@]2(C)[C@H]3C(=O)C=C4[C@@H]5C[C@@](C)(C(=O)O)CC[C@]5(C)CC[C@@]4(C)[C@]3(C)CC[C@@H]12 | inactive |  | inactive |  |  |  | inactive | inactive |  | inactive | 

Row | Compound | Potency [1] | Potency [2] | Potency [3] | Potency [4] | Potency [5] | Potency [6] | Potency [7] | Potency (Aromatase (Homo sapiens)) | Potency [8] | Potency [9] | activation [5]
18 | O=C(c1ccccc1)c1ccc(O)c(O)c1O |  | inactive | inactive | 61.6 µM [inconclusive] (active) | 61.1 µM (active) | inactive | inactive | inactive |  | inactive | 
19 | CCN(CC)CCNC(=O)c1ccc(N)cc1 | inactive |  | inactive |  |  |  | inactive | inactive | inactive | inactive | 
20 | O=C1OC(=O)c2c(Cl)c(Cl)c(Cl)c(Cl)c21 | inactive |  | inactive |  |  |  | inactive | inactive | inactive | inactive | 
21 | Nc1nc(N)c2nc(-c3ccccc3)c(N)nc2n1 |  |  |  |  | inactive and 68.6 µM (active) |  |  | inactive | 55.1 µM (active) and 54.5 µM (active) | inactive | 
22 | CC[N+](CC)(CC(=O)Nc1c(C)cccc1C)Cc1ccccc1 | inactive |  | inactive |  |  |  | inactive | inactive |  |  | 
23 | Cc1cc(CC(=O)O)n(C)c1C(=O)c1ccc(Cl)cc1 | inactive |  | inactive |  |  |  | inactive | inactive | inactive | inactive | 
24 | NC(=O)c1ncn([C@@H]2O[C@H](CO)[C@@H](O)[C@H]2O)n1 | 33.5 µM (active) |  | inactive |  |  |  | inactive | inactive | 13.3 µM (active) and 28.8 µM (active) | inactive | 
25 | CC(CN1c2ccccc2Sc2ccccc21)N(C)C (stereo not given) | 23.7 µM (active) and 5.5 µM (active) and 30.6 µM (active) |  |  |  |  |  | inactive | inactive and 61.8 µM (active) | 26.6 µM (active) and 27.6 µM (active) and 61.1 µM (active) | inactive | 
26 | COc1ccc2cc3[n+](cc2c1OC)CCc1cc2c(cc1-3)OCO2 | inactive |  |  | inactive |  | 26.6 µM (active) |  | inactive | 61.6 µM (active) | inactive | 
27 | CCc1cccc(CC)c1N |  | inactive | inactive | inactive | inactive | inactive | inactive | inactive | inactive | inactive | 
28 | N[C@@H](Cc1cc(I)c(Oc2ccc(O)c(I)c2)c(I)c1)C(=O)O |  | 23.9 µM [inconclusive] (active) and inactive | inactive | 9.51 µM [activator] (active) and inactive and 51 µM [fluorescent] (active) | 37.1 µM (active) and 40.2 µM (active) | 26.6 µM (active) and inactive and 8.02 µM (active) | inactive | inactive |  |  | 
29 | Clc1cccc(Cl)c1NC1=NCCN1 | inactive |  | inactive |  |  |  | inactive | inactive | inactive | inactive | 
30 | CC1=CC(=O)CC(C)(C)C1 | inactive |  | inactive |  |  |  | inactive | inactive | inactive | inactive | 
31 | COCN(COC)c1nc(N(COC)COC)nc(N(COC)COC)n1 | inactive | inactive | inactive | inactive | inactive | inactive | inactive | inactive |  |  | 
32 | Cc1ccc(Cl)cc1 | inactive | inactive | inactive | inactive | inactive | inactive | inactive | inactive |  |  | 
33 | COc1cc(NC(=O)CC(C)=O)c(OC)cc1Cl | inactive |  | inactive | inactive | inactive | inactive | inactive | inactive and 12.2 µM (active) |  | inactive | 
34 | Oc1ccc(Cc2ccccc2O)cc1 | inactive |  | inactive | 11.1 µM [inconclusive] (active) and 24.5 µM [inconclusive] (active) | 9.81 µM (active) and 6.11 µM (active) | inactive | inactive | inactive |  | inactive | 
